Test results published in PubChem BioAssay.
Activity calls are given as the source filed them.

Assays:
[1] = small molecules captured by biotinylated probe aFSTL3 – biochemical, small-molecule microarray, fluorescence 635/667, stem cell growth factor project, primary screen (AID 1064); settings: higher = more signal;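 also: measures binding of the biotinylated anti-FSTL3 antibody to printed compounds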
[2] = binders from COS7 lysate, DM2A8 probe, primary screen, torsin A project, cell lysate, small-molecule microarray, fluorescence 635/667 (AID 1065); settings: higher = more signal, COS7 lysate expressing mutant human TOR1A
[3] = small molecules captured by biotinylated probe aFGF2 – biochemical, small-molecule microarray, fluorescence 635/667, stem cell growth factor project, primary screen (AID 1067); settings: higher = more signal;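 also: measures binding of biotinylated aFGF2 protein to printed compounds on slides; z-score merges feature fluorescence and signal-to-noise across triplicate slides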
[4] = small molecules captured by biotinylated probe aFGF10 – biochemical, small-molecule microarray, fluorescence 635/667, stem cell growth factor project, primary screen (AID 1071); settings: higher = more signal;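 also: score merges 667 nm spot intensity and signal to noise from triplicate slides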
[5] = target: Neurogenic locus notch homolog protein 2 (Homo sapiens) (UniProt Q04721); assay: small molecules binding Notch2 protein – biochemical, small-molecule microarray, 635 nm fluorescence, stem cell growth factors, primary screen (AID 1073); settings: higher = more signal
[6] = target: Pro-neuregulin-1, membrane-bound isoform (Homo sapiens) (UniProt Q02297); assay: small molecules binding neuregulin-1 protein – biochemical, small-molecule microarray, fluorescence 635/667, psychiatric disease protein project, primary screen (AID 1075); settings: NRG1 binding, 635 nm fluorescence, higher = more signal;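 also: score combines 667 nm spot fluorescence with signal to noise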
[7] = system: Neuregulin-1 EGF-like domain; assay: small molecules binding NRG1 EGF domain – biochemical, small-molecule microarray, 635 nm fluorescence, primary screen (AID 1081); settings: higher = more signal;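 also: binding of the protein to compounds printed on small-molecule microarray slides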
[8] = FRG1 expression reporter modulators in myotubes – cell-based, C2C12 myotubes, firefly/Renilla luciferase, luminescence, FRG1 inhibition for FSHD, primary screen (AID 1084); settings: FRG1 promoter luciferase, higher = more signal, called active from +8 up or from −8 down
[9] = small molecules captured by biotinylated probe aFST – biochemical, small-molecule microarray, fluorescence 635/667, stem cell growth factor project, primary screen (AID 1086); settings: higher = more signal;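 also: score merges 667 nm fluorescence with signal-to-noise of each printed compound spot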
[10] = binders of probe aHhip on microarray, primary screen, stem cell growth factor project, biochemical, small-molecule microarray, fluorescence 635/667 (AID 1087); settings: higher = more signal;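 also: score merges spot fluorescence at 667nm with spot signal to noise ratio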
[11] = system: PRMT1 (protein arginine N-methyltransferase 1); assay: small molecules binding arginine methyltransferase PRMT1 – biochemical, small-molecule microarray, 635 nm fluorescence, primary screen (AID 1088); settings: higher = more signal;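 also: binding of Prmt1 protein to compounds spotted on small-molecule microarray slides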
[12] = growth effects on S. cerevisiae YJM789 – YJM789 clinical isolate, OD600, 24 h, basal, primary screen (AID 1089); settings: higher = more signal, called active from +8 up or from −8 down;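 also: growth of clinical yeast isolate S. cerevisiae YJM 789 seeded 1000 cells per well; test concentration not given here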
[13] = S. pombe growth modifiers, basal conditions – strain 972, OD600, 24 h, no modulator, primary screen (AID 1090);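 also: basal condition with compound alone and no growth modifier present; test concentration not given here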; settings: S. pombe 972 growth, higher = more signal, called active from +8 up or from −8 down
[14] = budding yeast growth modifiers under rapamycin – strain BY4716, OD600, 96 h, primary screen (AID 1091); also: test concentration not given here; settings: S. cerevisiae BY4716 + rapamycin, higher = more signal, called active from +8 up or from −8 down
[15] = target: Torsin-1A-interacting protein 2 (Homo sapiens) (UniProt Q8NFQ8); assay: small molecules binding lysate-expressed LULL1 – cell lysate, human LULL1 lysate, 635/667 nm fluorescence, primary screen (AID 1092); settings: small-molecule microarray, hLULL1 lysate binding, 635 nm fluorescence; higher = more signal;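 also: probe is lysate of COS7 cells overexpressing human LULL1; score merges per-feature 667 nm fluorescence with signal-to-noise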
[16] = optical density change of DRC41 E. coli – strain DRC41, OD650, 24 h, E. coli filamentation project, primary screen (AID 1093);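 also: MC1000 strain lacking acrAB efflux and sulA so SOS filamentation is blocked; test concentration not given here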; settings: E. coli DRC41 growth, higher = more signal, called active from +8 up or from −8 down
[17] = probe aLefty2 binding to arrayed compounds – biochemical, biotinylated probe, 635/667 nm fluorescence, primary screen (AID 1094); settings: small-molecule microarray, higher = more signal;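 also: score merges spot fluorescence near 667 nm with spot signal-to-noise ratio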
[18] = system: Noggin (protein binding on small-molecule microarray); assay: small molecules binding Noggin protein – biochemical, 635/667 nm fluorescence, primary screen (AID 1095); settings: 635 nm fluorescence, higher = more signal;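 also: score merges 667 nm feature fluorescence with signal to noise over triplicate slides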
[19] = target: Neurogenic locus notch homolog protein 3 (Homo sapiens) (UniProt Q9UM47); assay: small molecules binding NOTCH3 protein – biochemical, 635/667 nm fluorescence, primary screen (AID 1096); settings: small-molecule microarray, 635 nm fluorescence, higher = more signal
[20] = probe aEGFR binding to arrayed compounds – biochemical, biotinylated probe, 635/667 nm fluorescence, primary screen (AID 1097); settings: small-molecule microarray, higher = more signal;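 also: probe is a biotinylated anti-EGFR antibody binding compounds printed on slides; score combines fluorescence near 667 nm and signal to noise of each spot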

Sequence of Pro-neuregulin-1, membrane-bound isoform (Homo sapiens) (Q02297 whole entry, looked up, the tested form may be a part, canonical isoform): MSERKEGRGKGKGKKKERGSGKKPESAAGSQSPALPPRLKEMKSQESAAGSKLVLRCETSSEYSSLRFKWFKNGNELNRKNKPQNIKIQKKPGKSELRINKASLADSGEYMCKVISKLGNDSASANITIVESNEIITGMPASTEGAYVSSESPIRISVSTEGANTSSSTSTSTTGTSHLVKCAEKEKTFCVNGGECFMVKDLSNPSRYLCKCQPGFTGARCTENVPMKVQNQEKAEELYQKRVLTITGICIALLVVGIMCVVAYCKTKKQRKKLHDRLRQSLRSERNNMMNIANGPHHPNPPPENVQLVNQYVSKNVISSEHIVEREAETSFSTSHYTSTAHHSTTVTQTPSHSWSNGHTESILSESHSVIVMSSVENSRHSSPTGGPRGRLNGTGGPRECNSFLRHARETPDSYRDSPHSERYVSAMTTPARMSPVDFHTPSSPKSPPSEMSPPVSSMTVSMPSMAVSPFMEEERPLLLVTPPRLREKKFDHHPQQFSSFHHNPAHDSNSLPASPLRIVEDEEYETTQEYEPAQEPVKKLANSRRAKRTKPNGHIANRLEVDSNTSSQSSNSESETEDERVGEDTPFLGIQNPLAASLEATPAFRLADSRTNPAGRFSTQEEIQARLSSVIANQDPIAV
Sequence of Neurogenic locus notch homolog protein 3 (Homo sapiens) (Q9UM47 whole entry, looked up): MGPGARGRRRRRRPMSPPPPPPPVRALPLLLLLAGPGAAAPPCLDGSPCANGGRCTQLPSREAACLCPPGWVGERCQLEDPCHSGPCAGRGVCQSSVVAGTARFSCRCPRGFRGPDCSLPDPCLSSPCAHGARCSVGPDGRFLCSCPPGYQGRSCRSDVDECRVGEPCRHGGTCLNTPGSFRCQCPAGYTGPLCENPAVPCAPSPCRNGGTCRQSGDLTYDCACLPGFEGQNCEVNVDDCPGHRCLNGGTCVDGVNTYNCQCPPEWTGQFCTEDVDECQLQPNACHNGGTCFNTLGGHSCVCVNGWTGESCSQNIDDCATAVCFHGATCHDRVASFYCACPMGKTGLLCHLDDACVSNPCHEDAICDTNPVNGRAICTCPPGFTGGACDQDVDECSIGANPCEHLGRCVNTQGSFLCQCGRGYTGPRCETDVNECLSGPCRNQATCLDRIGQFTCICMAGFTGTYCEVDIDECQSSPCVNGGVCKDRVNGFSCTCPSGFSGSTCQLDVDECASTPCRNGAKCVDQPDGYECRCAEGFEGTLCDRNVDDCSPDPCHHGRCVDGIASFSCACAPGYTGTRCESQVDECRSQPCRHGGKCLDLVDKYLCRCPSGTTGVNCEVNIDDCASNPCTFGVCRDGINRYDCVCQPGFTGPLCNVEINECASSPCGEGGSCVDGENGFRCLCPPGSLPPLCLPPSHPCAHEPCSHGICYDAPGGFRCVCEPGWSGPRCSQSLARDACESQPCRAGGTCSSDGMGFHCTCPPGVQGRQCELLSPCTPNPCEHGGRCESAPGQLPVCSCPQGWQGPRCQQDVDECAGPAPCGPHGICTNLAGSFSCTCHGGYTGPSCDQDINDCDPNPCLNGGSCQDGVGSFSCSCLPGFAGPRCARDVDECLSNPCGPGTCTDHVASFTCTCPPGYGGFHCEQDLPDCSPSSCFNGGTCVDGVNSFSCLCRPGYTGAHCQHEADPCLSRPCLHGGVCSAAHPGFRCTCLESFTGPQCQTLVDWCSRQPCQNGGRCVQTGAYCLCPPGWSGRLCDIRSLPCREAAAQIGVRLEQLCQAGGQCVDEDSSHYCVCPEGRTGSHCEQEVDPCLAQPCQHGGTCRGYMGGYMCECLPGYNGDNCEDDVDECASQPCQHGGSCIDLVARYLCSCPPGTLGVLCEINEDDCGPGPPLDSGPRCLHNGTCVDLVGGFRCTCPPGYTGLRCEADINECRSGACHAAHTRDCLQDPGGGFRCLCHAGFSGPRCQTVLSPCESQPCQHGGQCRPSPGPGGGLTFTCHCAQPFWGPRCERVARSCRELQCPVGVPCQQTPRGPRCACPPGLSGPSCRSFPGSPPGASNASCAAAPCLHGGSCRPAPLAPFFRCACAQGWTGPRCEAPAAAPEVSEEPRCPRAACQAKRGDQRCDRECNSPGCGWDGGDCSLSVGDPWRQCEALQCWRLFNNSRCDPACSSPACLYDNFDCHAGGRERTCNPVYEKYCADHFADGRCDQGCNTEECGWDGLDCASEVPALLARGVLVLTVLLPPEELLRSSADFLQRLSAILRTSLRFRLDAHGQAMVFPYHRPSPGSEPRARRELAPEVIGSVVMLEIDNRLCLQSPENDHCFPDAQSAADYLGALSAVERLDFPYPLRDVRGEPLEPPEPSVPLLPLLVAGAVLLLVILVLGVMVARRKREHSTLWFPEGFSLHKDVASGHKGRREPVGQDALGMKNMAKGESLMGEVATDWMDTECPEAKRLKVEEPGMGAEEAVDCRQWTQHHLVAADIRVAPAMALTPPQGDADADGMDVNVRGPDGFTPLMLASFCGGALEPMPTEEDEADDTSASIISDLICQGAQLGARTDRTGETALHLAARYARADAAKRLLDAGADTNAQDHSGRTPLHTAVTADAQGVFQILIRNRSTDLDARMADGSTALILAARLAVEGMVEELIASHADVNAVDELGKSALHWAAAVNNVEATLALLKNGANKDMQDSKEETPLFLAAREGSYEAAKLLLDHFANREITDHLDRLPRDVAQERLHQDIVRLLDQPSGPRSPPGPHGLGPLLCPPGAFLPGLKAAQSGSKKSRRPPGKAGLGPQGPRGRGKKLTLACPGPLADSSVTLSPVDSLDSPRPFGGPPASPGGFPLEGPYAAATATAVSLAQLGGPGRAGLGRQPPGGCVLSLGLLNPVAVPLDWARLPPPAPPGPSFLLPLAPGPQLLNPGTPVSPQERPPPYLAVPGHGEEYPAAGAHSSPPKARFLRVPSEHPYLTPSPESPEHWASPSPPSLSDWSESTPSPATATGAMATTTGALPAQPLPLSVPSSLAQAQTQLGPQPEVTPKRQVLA
Sequence of Torsin-1A-interacting protein 2 (Homo sapiens) (Q8NFQ8 whole entry, looked up): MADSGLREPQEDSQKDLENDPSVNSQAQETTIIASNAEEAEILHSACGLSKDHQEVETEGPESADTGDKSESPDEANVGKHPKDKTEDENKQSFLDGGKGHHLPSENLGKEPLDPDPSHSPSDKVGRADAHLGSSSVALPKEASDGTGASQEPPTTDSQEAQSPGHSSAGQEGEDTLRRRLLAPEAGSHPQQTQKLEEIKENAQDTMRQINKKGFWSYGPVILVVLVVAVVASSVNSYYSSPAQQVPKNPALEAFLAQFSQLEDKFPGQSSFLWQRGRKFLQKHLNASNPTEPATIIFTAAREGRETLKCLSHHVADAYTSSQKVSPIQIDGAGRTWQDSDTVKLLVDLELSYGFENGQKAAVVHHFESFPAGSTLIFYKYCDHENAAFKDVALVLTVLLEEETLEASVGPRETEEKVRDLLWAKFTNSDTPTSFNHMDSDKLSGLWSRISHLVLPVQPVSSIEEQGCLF

| SMILES | composite z-score [1] | composite z-score [2] | composite z-score [3] | composite z-score [4] | composite z-score [5] | composite z-score [6] | composite z-score [7] | z-score [8] | composite z-score [9] | composite z-score [10] | composite z-score [11] | z-score [12] | z-score [13] | z-score [14] | composite z-score [15] | z-score [16] | composite z-score [17] | composite z-score [18] | composite z-score [19] | composite z-score [20] |
| --- | --- | --- | --- | --- | --- | --- | --- | --- | --- | --- | --- | --- | --- | --- | --- | --- | --- | --- | --- | --- |
| CN1C(=O)C2C=CC(C(O)c3cccs3)N(N(c3ccccc3)c3ccccc3)C2C1=O (stereo not given) | -0.128 | -0.493 | 0.0472 | 0.272 | 1.1 | 1.19 | 1.21 | -0.179 (inactive) | 0.379 | -0.0645 | 1.2 | 1 (inactive) | 0.881 (inactive) | 0.571 (inactive) | 2.62 | -0.874 (inactive) | 0.0453 | 0.0625 | 0.932 | -0.17 |
| C[C@@]1([C@@H](NS(=O)(=O)c2cccc3cccnc23)c2ccc(-c3ccccc3)cc2)C[C@H]1C1CCCCC1 | 0.299 | 0.0816 | 0.163 | -0.0733 | 0.983 | 0.609 | 0.809 | -0.365 (inactive) | -0.244 | 0.0446 | 0.79 | 0.523 (inactive) | 0.381 (inactive) | 1.41 (inactive) | 2.47 | -1.89 (inactive) | 0.134 | -0.0642 | 0.818 | -0.0316 |
| CC(C)Cc1ccc(CN2CC[C@@H](NC(=O)c3ccccc3)C2)cc1 | 0.0315 | 0.481 | -0.176 | -0.102 | -0.859 | 0.638 | -0.368 | -0.623 (inactive) | -0.174 | -0.13 | -0.174 | -0.216 (inactive) | -21.2 (active) | 0.237 (inactive) | -0.0003 | -0.219 (inactive) | -0.167 | 0.666 | -0.0255 | -0.157 |
| [N-]=[N+]=NCc1ccccc1[C@H]1OC(c2ccc(OCCCO)cc2)=N[C@@]1(Cc1ccccc1N=[N+]=[N-])C(N)=O | 0.0097 | 0.998 | 0.05 | 0.995 | 1.54 | 1.7 | 1.11 | 4.46 (inactive) | 1.76 | -0.156 | 1.56 | 0.61 (inactive) | -0.678 (inactive) | -1.39 (inactive) | 3.31 | 0.0539 (inactive) | 0.0573 | 0.412 | 1.09 | 0.0009 |
| C=CCNC(=O)[C@H]1[C@@H]2C(=O)O[C@@H](c3ccccc3)[C@@H](c3ccccc3)N2[C@@H](c2ccc(O)cc2)[C@]12C(=O)N(C(=O)OCCOC)c1ccc(C#Cc3ccc(OC)cc3)cc12 | 0.165 | 0.383 | 0.0106 | 0.978 | 0.759 | 0.788 | 0.995 | 0.75 (inactive) | 0.307 | -0.0672 | 1.42 | 0.622 (inactive) | 0.074 (inactive) | 1.66 (inactive) | 2.23 | -0.866 (inactive) | -0.0302 | 0.44 | 0.892 | 0.0219 |
